SMILES strings stand for the structures. Values joined by “and” are separate entries in the source; they are usually repeats but may differ in a detail not shown here. Identical values can stand only once.

In one experiment the target is Protein-tyrosine kinase 2-beta (Homo sapiens) (UniProt Q14289). The conditions noted are these: at 0.1 µM.
Sequence of Protein-tyrosine kinase 2-beta (Homo sapiens) (Q14289 whole entry, looked up): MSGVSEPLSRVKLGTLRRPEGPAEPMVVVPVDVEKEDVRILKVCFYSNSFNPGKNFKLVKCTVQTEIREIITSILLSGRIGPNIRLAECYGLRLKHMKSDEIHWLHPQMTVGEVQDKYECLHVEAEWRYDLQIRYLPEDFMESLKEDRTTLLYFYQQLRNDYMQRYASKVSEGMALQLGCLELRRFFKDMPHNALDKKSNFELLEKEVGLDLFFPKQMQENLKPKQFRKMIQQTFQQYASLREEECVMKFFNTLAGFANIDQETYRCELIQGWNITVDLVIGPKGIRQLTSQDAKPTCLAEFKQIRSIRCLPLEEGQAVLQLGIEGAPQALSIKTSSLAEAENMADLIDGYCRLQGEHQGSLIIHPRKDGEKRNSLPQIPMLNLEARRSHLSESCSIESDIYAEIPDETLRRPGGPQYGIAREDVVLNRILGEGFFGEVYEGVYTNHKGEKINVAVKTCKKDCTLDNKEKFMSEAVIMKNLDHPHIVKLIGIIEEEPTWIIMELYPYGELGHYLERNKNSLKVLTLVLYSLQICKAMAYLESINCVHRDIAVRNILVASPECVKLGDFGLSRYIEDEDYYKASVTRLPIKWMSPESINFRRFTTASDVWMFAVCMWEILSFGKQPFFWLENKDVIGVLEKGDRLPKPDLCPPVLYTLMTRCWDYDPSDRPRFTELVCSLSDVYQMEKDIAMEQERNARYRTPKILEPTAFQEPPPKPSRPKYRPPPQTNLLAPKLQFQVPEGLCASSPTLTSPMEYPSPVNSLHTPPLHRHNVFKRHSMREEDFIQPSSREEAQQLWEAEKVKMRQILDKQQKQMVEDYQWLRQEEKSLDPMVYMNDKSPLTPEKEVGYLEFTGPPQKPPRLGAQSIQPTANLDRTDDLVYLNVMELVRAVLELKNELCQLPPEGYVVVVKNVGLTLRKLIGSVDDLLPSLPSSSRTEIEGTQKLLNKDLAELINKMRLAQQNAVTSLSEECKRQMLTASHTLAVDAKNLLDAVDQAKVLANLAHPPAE
What is called inhibition is the drop in the measured response relative to a control, in per cent. Consider `Cc1cc(O)cc(C)c1/C=C/c1cncc(C(=O)OC(C)(C)C)c1`, for which the inhibition turned out to be 13.2%.
The same measure, in the same setting: the value for `CS(=O)(=O)Nc1ccc(-c2ccc3c(NC(=O)C4CC4)n[nH]c3c2)cc1` was 9.87%; that for `COc1cc2c(cc1Nc1nc(Nc3cccc(F)c3C(N)=O)c3cc[nH]c3n1)N(C(=O)CN1CCN(C(C)C)CC1)CC2` was 57.7%.
For the molecule `COC(=O)Nc1nc2cc(Oc3ccc(NC(=O)Nc4ccccc4)cc3)ccc2[nH]1`, the inhibition was -1.17%.
The same measure, in the same setting: the result for `COc1ccccc1-c1cc(/C=C2\C(=O)Nc3ncc(Br)cc32)cc(Br)c1O` reads 15.6%; that for `O=C(Nc1n[nH]c2nnc(-c3cccnc3)cc12)C1CC1`, 1.2%; that for `CCOc1ccc2c(-c3ccnc(Nc4cc(OC)cc(C(F)(F)F)c4)n3)cnn2n1`, 4.61%.
As for `O=C(O[C@H]1CN[C@H](C#Cc2cc3ncnc(Nc4ccc(OCc5cccc(F)c5)c(Cl)c4)c3s2)C1)N1CCOCC1`, the inhibition was determined as 12.3%.
Still for that read-out and setting: the result for `CC1=C(C(=O)Nc2ccc3[nH]ncc3c2)C(c2ccc(F)cc2)N=C(c2ccc(C(F)(F)F)nc2)N1` (configuration not stated) reads 6.19%.
As to `Nc1nccc(-c2c(-c3ccc(F)cc3)ncn2C2CCNCC2)n1`, the inhibition was -6.28% and 0.77%.
The same measure, in the same setting: the value for `COc1c(C(N)=O)cc(-c2ccc(Cl)cc2)cc1-c1ccc(S(N)(=O)=O)cc1` was 5.92%.
On the same count and under the same terms, the result for `CCS(=O)(=O)c1ccc(OC)c(Nc2ncc(-c3cccc(F)c3)o2)c1` reads 11%.
On to `Cc1c2ccc(N(C)c3ccnc(Nc4cccc(S(N)(=O)=O)c4)n3)cc2nn1C`, for which the inhibition is 10.9%.
On to `CN(C)CCNC(=O)Nc1ccc(N(C)c2ccnc(Nc3ccc(CS(C)(=O)=O)cc3)n2)cc1`, for which the inhibition stood at 18.4%.
On the same count and under the same terms, the value for `COc1ccc2ncn(-c3cc(O[C@H](C)c4ccccc4C(F)(F)F)c(C(N)=O)s3)c2c1` was -4.13%; that for `Cc1nnc(-c2cccc(-c3ccc(C(=O)NCC4CC4)cc3)c2)o1` was 12.3%.
The same measure, in the same setting: the value for `CS(=O)(=O)Nc1ccc(-c2cc(-c3ccccc3)cc(C(N)=O)c2N)cc1` was 3.11%; that for `CN1CCC(n2cnc(-c3ccc(F)cc3)c2-c2ccnc(NCCO)n2)CC1` was 6.77%.
Regarding `COC(=O)Nc1nc2ccc(Oc3ccc(NC(=O)Nc4cc(C(F)(F)F)ccc4F)cc3)cc2s1`, the inhibition worked out at 1.98%.
For the molecule `COc1ccc(Nc2ncc(-c3ccccc3)o2)cc1OC`, the inhibition was -5.6%.
Same read-out and setting: the result for `OCCCNc1nccc(-c2c(-c3ccc(F)cc3)nn3cc(C(F)(F)F)ccc23)n1` reads 3.13%; that for `Fc1cccc(COc2ccc(Nc3ncncc3C#Cc3ccccc3)cc2Cl)c1`, 13.9%.
Same read-out and setting: the result for `CS(=O)(=O)CCNCc1ccc(-c2ccc3ncnc(Nc4ccc(OCc5cccc(C(F)(F)F)c5)cc4)c3c2)o1` reads 1.85%; that for `CS(=O)(=O)CCNCc1ccoc1-c1ccc2ncnc(Nc3ccc(OCc4ccccc4)cc3)c2c1`, 0.12%.
Still for that read-out and setting: the value for `N#Cc1cccc(Nc2ncc(-c3ccccc3)o2)c1` was 1.87%; that for `N#Cc1ccc2c(-c3ccnc(NC4CC4)n3)c(-c3ccc(F)cc3)nn2c1` was -1.69%.
With `Cc1ccc(-c2cc3c(NC(=O)C4CC4)ncnc3o2)cc1`, the inhibition is 9.96%.
As to `NS(=O)(=O)c1cccc(N/C=C2\C(=O)Nc3ccccc32)c1`, the inhibition turned out to be 14.1%.
In the case of `O=C(O[C@H]1CN[C@H](C#Cc2cc3ncnc(Nc4ccc5c(cnn5Cc5ccccc5)c4)c3s2)C1)N1CCOCC1`, the inhibition came to 1.18%.
For the molecule `Cc1cc(O)cc(C)c1/C=C/c1cncc(C(N)=O)c1`, the inhibition was 8.94%.
On the same count and under the same terms, the result for `CS(=O)(=O)CCNCc1ccc(-c2ccc3ncnc(Nc4ccc(OCc5ccccc5)cc4)c3c2)o1` reads 7.76%.

For another experiment the target is unchanged. The conditions noted are these: at 1 µM.
`Cc1cc(O)cc(C)c1/C=C/c1cncc(C(=O)OC(C)(C)C)c1`: the inhibition amounted to 7.22%.
Same read-out and setting: the value for `CS(=O)(=O)Nc1ccc(-c2ccc3c(NC(=O)C4CC4)n[nH]c3c2)cc1` was 8.59%; that for `COc1cc2c(cc1Nc1nc(Nc3cccc(F)c3C(N)=O)c3cc[nH]c3n1)N(C(=O)CN1CCN(C(C)C)CC1)CC2` was 93.4%.
Same read-out and setting: the value for `COC(=O)Nc1nc2cc(Oc3ccc(NC(=O)Nc4ccccc4)cc3)ccc2[nH]1` was 6.99%; that for `COc1ccccc1-c1cc(/C=C2\C(=O)Nc3ncc(Br)cc32)cc(Br)c1O` was 39.1%.
On the same count and under the same terms, the value for `O=C(Nc1n[nH]c2nnc(-c3cccnc3)cc12)C1CC1` was 1.77%.
Consider `CCOc1ccc2c(-c3ccnc(Nc4cc(OC)cc(C(F)(F)F)c4)n3)cnn2n1`, for which the inhibition was 21.2%.
Take `O=C(O[C@H]1CN[C@H](C#Cc2cc3ncnc(Nc4ccc(OCc5cccc(F)c5)c(Cl)c4)c3s2)C1)N1CCOCC1`: the inhibition worked out at 16.8%.
Take `CC1=C(C(=O)Nc2ccc3[nH]ncc3c2)C(c2ccc(F)cc2)N=C(c2ccc(C(F)(F)F)nc2)N1` (configuration not stated): the inhibition was 8.2%.
On the same count and under the same terms, the result for `Nc1nccc(-c2c(-c3ccc(F)cc3)ncn2C2CCNCC2)n1` reads -3.71% and 3.63%; that for `COc1c(C(N)=O)cc(-c2ccc(Cl)cc2)cc1-c1ccc(S(N)(=O)=O)cc1`, 12.1%; that for `CCS(=O)(=O)c1ccc(OC)c(Nc2ncc(-c3cccc(F)c3)o2)c1`, 22.9%.
The same measure, in the same setting: the value for `Cc1c2ccc(N(C)c3ccnc(Nc4cccc(S(N)(=O)=O)c4)n3)cc2nn1C` was 39%; that for `CN(C)CCNC(=O)Nc1ccc(N(C)c2ccnc(Nc3ccc(CS(C)(=O)=O)cc3)n2)cc1` was 58.6%.
On the same count and under the same terms, the value for `COc1ccc2ncn(-c3cc(O[C@H](C)c4ccccc4C(F)(F)F)c(C(N)=O)s3)c2c1` was -9.62%; that for `Cc1nnc(-c2cccc(-c3ccc(C(=O)NCC4CC4)cc3)c2)o1` was 9.85%.
As to `CS(=O)(=O)Nc1ccc(-c2cc(-c3ccccc3)cc(C(N)=O)c2N)cc1`, the inhibition turned out to be 8.02%.
On the same count and under the same terms, the result for `CN1CCC(n2cnc(-c3ccc(F)cc3)c2-c2ccnc(NCCO)n2)CC1` reads 18%; that for `COC(=O)Nc1nc2ccc(Oc3ccc(NC(=O)Nc4cc(C(F)(F)F)ccc4F)cc3)cc2s1`, 6.74%.
As for `COc1ccc(Nc2ncc(-c3ccccc3)o2)cc1OC`, the inhibition was 1.04%.
On to `OCCCNc1nccc(-c2c(-c3ccc(F)cc3)nn3cc(C(F)(F)F)ccc23)n1`, for which the inhibition is 7.75%.
For `Fc1cccc(COc2ccc(Nc3ncncc3C#Cc3ccccc3)cc2Cl)c1`, the inhibition was determined as 15.1%.
On the same count and under the same terms, the value for `CS(=O)(=O)CCNCc1ccc(-c2ccc3ncnc(Nc4ccc(OCc5cccc(C(F)(F)F)c5)cc4)c3c2)o1` was 12.6%; that for `CS(=O)(=O)CCNCc1ccoc1-c1ccc2ncnc(Nc3ccc(OCc4ccccc4)cc3)c2c1` was 1.57%; that for `N#Cc1cccc(Nc2ncc(-c3ccccc3)o2)c1` was 7.64%.
For `N#Cc1ccc2c(-c3ccnc(NC4CC4)n3)c(-c3ccc(F)cc3)nn2c1`, the inhibition was 0.44%.
The same measure, in the same setting: the result for `Cc1ccc(-c2cc3c(NC(=O)C4CC4)ncnc3o2)cc1` reads 10.2%; that for `NS(=O)(=O)c1cccc(N/C=C2\C(=O)Nc3ccccc32)c1`, 27.4%; that for `O=C(O[C@H]1CN[C@H](C#Cc2cc3ncnc(Nc4ccc5c(cnn5Cc5ccccc5)c4)c3s2)C1)N1CCOCC1`, -1.26%.
Still for that read-out and setting: the result for `Cc1cc(O)cc(C)c1/C=C/c1cncc(C(N)=O)c1` reads 8.75%.
Still for that read-out and setting: the result for `CS(=O)(=O)CCNCc1ccc(-c2ccc3ncnc(Nc4ccc(OCc5ccccc5)cc4)c3c2)o1` reads 6.51%.
